Measurements from PubChem BioAssay (NCATS).
Results filed as inconclusive are left out. The source made the active and inactive calls. The call rests on the fitted dose curve; in most records, active means well fitted inhibition curve with a large enough effect; inconclusive means small, poorly fitted or top-dose-only effect; inactive means flat fitted curve, though single readings scatter.

What was measured:
Assay in all cases: qHTS profiling for inhibitors of Plasmodium falciparum proliferation (AID 504749); further: nearly all actives have a fitted effect of over 60% in size
Conditions in all cases: P. falciparum in erythrocytes, SYBR Green DNA, 72 h; series mostly up to 28.7 µM
CP260 = system: CP260
Summary of the method: (§1)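 Three-day growth assay of blood-stage parasites in erythrocytes (0.3% parasitemia, 2.5% hematocrit) at 37 C, 5% CO2, quantified by SYBR Green DNA staining after overnight detergent lysis.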

CP262 = system: CP262
Summary of the method: as §1

CP265 = system: CP265
Summary of the method: as §1

CP266 = system: CP266
Summary of the method: as §1

CP268 = system: CP268
Summary of the method: as §1

CP269 = system: CP269
Summary of the method: as §1

CP286 = system: CP286
Summary of the method: as §1

CP291 = system: CP291
Summary of the method: as §1

CP297 = system: CP297
Summary of the method: as §1

CP305 = system: CP305
Summary of the method: as §1

CP315 = system: CP315
Summary of the method: as §1

CP325 = system: CP325
Summary of the method: as §1

CP329 = system: CP329
Summary of the method: as §1

CP335 = system: CP335
Summary of the method: as §1

DFO2036 = system: DFO2036
Summary of the method: as §1

DIV14 = system: DIV14
Summary of the method: as §1

DIV17 = system: DIV17
Summary of the method: as §1

DIV30 = system: DIV30
Summary of the method: as §1

Dd2 = system: Dd2
Summary of the method: as §1

ECU = system: ECU
Summary of the method: as §1

FAB9 = system: FAB9
Summary of the method: as §1

GB4 = system: GB4
Summary of the method: as §1

HB3 = system: HB3
Summary of the method: as §1

ICS = system: ICS
Summary of the method: as §1

JCK = system: JCK
Summary of the method: as §1

N140 = system: N140
Summary of the method: as §1

P93_24 = system: P93_24
Summary of the method: as §1

P94_40 = system: P94_40
Summary of the method: as §1

PAD = system: PAD
Summary of the method: as §1

PC15 = system: PC15
Summary of the method: as §1

PC26 = system: PC26
Summary of the method: as §1

PC49 = system: PC49
Summary of the method: as §1

SC27B = system: SC27B
Summary of the method: as §1

TAB109 = system: TAB109
Summary of the method: as §1

TAB113 = system: TAB113
Summary of the method: as §1

TAB165 = system: TAB165
Summary of the method: as §1

W2 = system: W2
Summary of the method: as §1

Measured: Potency

C[N+]1([O-])[C@H]2CC[C@H]1CC(OC(=O)[C@@H](CO)c1ccccc1)C2 (some centres not stated)
inactive: all assays above
